The record followed here is ChEMBL document CHEMBL4513146, “CO-ADD screening of Karazin Kharkiv National University (Ukraine) compounds”.

Potency and affinity values are given separately.

This assay deals with Staphylococcus aureus. To be noted: Concentration 32 ug.mL-1;; ASSAY_TEST Inhibition of Bacterial Growth; detection method Absorption (OD600); MEDIA CAMHB; plate type 384well; NBS; CORNING #3640; time 18 hr.
Broadly, the Inhibition is the relative decrease from the control value, in per cent. Regarding `Cc1cc(C)cc(NC(=O)Cn2nc3c4cc(-c5ccc(Cl)cc5)nn4ccn3c2=O)c1`, the Inhibition was 2.02%.
`COc1ccc(NC(=O)Cn2nc3ccc(-c4ccc(Cl)cc4)nn3c2=O)cc1OC`: the Inhibition was -0.18%.
For `Cc1ccc(-n2ccn3c(SCC(N)=O)nnc3c2=O)cc1C`, the Inhibition stood at 19.3%.
As for `O=S(=O)(c1ccc2nncn2c1)N(Cc1cccc(F)c1)c1ccc2c(c1)OCCO2`, the Inhibition is given as 1.17%.
As for `CC(C)CCNC(=O)CSc1nnc2c3cc(-c4ccccc4)nn3ccn12`, the figure is 4.29%; as for `Cc1ccc2c(c1)N(C(=O)Cn1nc3ccc(SC(C)(C)C)nn3c1=O)CCO2`, 10.2%; as for `COc1cccc(-n2ccn3c(SCC(=O)NC(C)C)nnc3c2=O)c1`, 11%.
On to `O=C(Cn1nc2c3sc(N4CCCC4)nc3ncn2c1=O)Nc1ccccc1Br`, for which the Inhibition is given as 3.7%.
The value for `Cc1ccc(CNC(=O)Cn2nc3c(SC4CCCCC4)nccn3c2=O)cc1` was 7.11%; that for `COc1ccc(NC(=O)CSc2nc3ccccc3n3cnnc23)cc1OC` was 12.3%; that for `Cc1nnc2ccc(S(=O)(=O)N(Cc3cccc(F)c3)c3ccc(F)c(F)c3)cn12` was 0.15%.
As for `CCc1ccc(N(Cc2cccc(C)c2)S(=O)(=O)c2cccn3c(C)nnc23)cc1`, the figure is -11.31%.
For `COc1ccc(OC)c(NC(=O)Cn2nc3c(Sc4ccccc4)nc4ccccc4n3c2=O)c1`, the Inhibition was found to be 6.17%.
`Cc1ccc(-n2ccn3c(=O)n(Cc4c(F)cccc4Cl)nc3c2=O)cc1C`: the Inhibition is on record as 10.39%.
In the case of `COc1cccc(-c2nc(CSc3nc4ccccc4n4c(C(C)C)nnc34)c(C)o2)c1OC`, the Inhibition was determined as 5.27%.
Consider `Cn1c(=O)c2sccc2n2c(=O)n(Cc3ccc(Cl)cc3)nc12`, for which the Inhibition came to 3.13%.
Regarding `Cc1ccc(Oc2nc3ccccc3n3c(=O)n(CC(=O)Nc4cccc(C(F)(F)F)c4)nc23)cc1`, the Inhibition was found to be 0.5%.
The value for `Cc1ccc(-c2ccc3nn(CC(=O)Nc4ccc(Cl)cc4F)c(=O)n3n2)cc1` was 8.27%; that for `COc1ccc(C(=O)CSc2nnc3c(=O)n(-c4ccccc4)ccn23)cc1OC` was -10.93%; that for `COc1cc(NC(=O)C(C)Sc2nnc3c(=O)n(-c4ccc(C)c(C)c4)ccn23)cc(OC)c1` (stereo not given) was -0.67%.
The value for `CCOc1ccccc1NC(=O)Cn1nc2c(N3CCN(c4ccccc4C)CC3)nccn2c1=O` was -2.13%; that for `CCCCn1c(=O)c2sccc2n2c(CCC(=O)Nc3ccc(OC(F)(F)F)cc3)nnc12` was 0.43%.
As for `COc1ccc(N(Cc2cc(F)cc(F)c2)S(=O)(=O)c2ccc3nnc(C)n3c2)cc1`, the Inhibition turned out to be 12.66%.
As for `CCc1nnc2c(S(=O)(=O)N(Cc3cccc(F)c3)c3ccccc3)cccn12`, the Inhibition came out at 7.57%.
The value for `CCC(C)NC(=O)Cn1nc2n(CCC(C)C)c(=O)c3sccc3n2c1=O` (stereo not given) was -2.65%; that for `CSc1cccc(NC(=O)Cn2nc3ccc(C(=O)NCc4ccccc4)cn3c2=O)c1` was 5.85%.
On to `CC(C)(C)S(=O)(=O)c1ccc2nn(CC(=O)Nc3ccc(Br)cc3)c(=O)n2n1`, for which the Inhibition worked out at 3.67%.
`CCc1ccc(N(Cc2ccccc2C)S(=O)(=O)c2cccn3c(C)nnc23)cc1`: the Inhibition turned out to be 9.52%.
Consider `COc1cc(OC)c(NC(=O)Cn2nc3c(N4CCOCC4)nccn3c2=O)cc1Cl`, for which the Inhibition stood at 4.84%.
Turning to `Cc1ccc(-c2cc3c4nnc(CCC(=O)N5CCN(c6ccccc6F)CC5)n4ccn3n2)cc1C`, the Inhibition is given as -1.08%.
On to `CCOc1ccc(-n2ccn3c(=O)n(CC(=O)Nc4ccc(Br)cc4)nc3c2=O)cc1`, for which the Inhibition is -12.91%.
With `Cc1cc(C)cc(Nc2nc(C)cc3nn(CC(=O)Nc4ccc(Cl)cc4)c(=O)n23)c1`, the Inhibition is -9.56%.
For the compound `CSc1ccc(CNC(=O)Cn2nc3c(N4CCN(c5ccccc5)CC4)nccn3c2=O)cc1`, the Inhibition is 15.59%.
`COc1cccc(CN(c2ccc(F)c(F)c2)S(=O)(=O)c2cccn3c(C)nnc23)c1`: the Inhibition turned out to be 17.08%.
Consider `O=C(Cn1nc2c(Oc3ccccc3)nccn2c1=O)Nc1ccccc1Cl`, for which the Inhibition is 6.14%.
The value for `O=S(=O)(Nc1ccc2c(c1)OCCO2)c1ccc2nncn2c1` was 11.97%; that for `COc1ccc(NC(=O)Cn2nc3c(Sc4cccc(F)c4)nccn3c2=O)cc1Cl` was 6.9%.
As to `Cc1ccc(NC(=O)CSc2nnc3c(=O)n(-c4ccc(C)c(C)c4)ccn23)c(Cl)c1`, the Inhibition came to 11.19%.
For `COc1ccccc1NC(=O)CSc1nnc2c(=O)n(-c3ccc(C)c(C)c3)ccn12`, the Inhibition worked out at 0.64%.
The value for `Cc1ccc(NC(=O)Cn2nc3c(Sc4cccc(F)c4)nccn3c2=O)cc1F` was 12.19%.
